In PubChem BioAssay AID2315 (National Center for Advancing Translational Sciences (NCATS), 2010):
Out of some 290,000 compounds screened, about 27,000 (9.3%) were called active. Cut-off read from the data, not from the text of the source: active = inhibition mostly above about 28% (no sharp cut-off); inactive = mostly below about 43%. Only a selection was taken, and actives are over-represented in it overall.

test: A qHTS for Small Molecule Inhibitors of Shiga Toxin; conditions: Vero cells, Shiga toxin protein synthesis inhibition reporter; at 38.7 µM, hits give high values; note: 0% is about no effect

| Compound | inhibition |
| --- | --- |
| Oc1ccc(N=Cc2c(O)ccc3ccccc23)cc1 | 18.7% (inactive) |
| CCNC(=O)CCc1nc(-c2ccc(C)cc2)no1 | 34.3% (inactive) |
| CCN(C(=O)CSc1ncn[nH]1)c1cccc2ccccc12 | 9.31% (inactive) |
| Cc1ccc(S(=O)(=O)NNC(=O)/C=C/c2cccc(F)c2)cc1 | -5.71% (inactive) |
| COc1ccc(CC(=O)N/N=C(\C)c2ccccn2)cc1 | -0.965% (inactive) |
| COc1ccc(CCN(C)C(=O)C23CC4CC(CC(Cl)(C4)C2)C3)cc1OC | -8.99% (inactive) |
| NS(=O)(=O)c1ccc(CCNC(=O)c2nc(CS(=O)(=O)c3ccc(Cl)cc3)no2)cc1 | -2.78% (inactive) |
| NS(=O)(=O)c1ccc(N=Nc2c(O)[nH]c3ccc(Br)cc23)cc1 | 58.5% (inactive) |
| O=C(CN1CCOC1=O)N1CCCC(Nc2ccc(F)c(F)c2)C1 (centres undefined) | 13.5% (inactive) |
| CCOC(=O)N1CCN(S(=O)(=O)c2ccc(-n3cnnn3)cc2)CC1 | 5.66% (inactive) |
| N/C(=N\OC(=O)c1ccc([N+](=O)[O-])cc1)c1ccccn1 | 71% (active) |
| S=C(c1ccc(-c2ccccc2)o1)N1CCCCC1 | 98.2% (active) |
| Cc1cc(NC(=O)COC(=O)c2ccc(F)c(S(=O)(=O)N3CCOCC3)c2)no1 | -2.48% (inactive) |
| C/C(=N\NC(=O)c1ccc2ccccc2c1)c1cccnc1 | 43.1% (inactive) |
| Cc1ccc(Nc2nc(N)nc(CSc3nnc(C)s3)n2)cc1 | 97.7% (active) |
| Cc1ccc(Nc2nc(-c3sc(NC(=O)c4ccccc4)nc3C)cs2)cc1 | 16.8% (inactive) |
| CCCCN(C)CCNC(=O)C1CCCN(S(=O)(=O)c2cccc3nsnc23)C1 (centres undefined) | -5.4% (inactive) |
| Cn1c(/C(C#N)=C2/CCCCCN2)nc2ccccc21 | 9.28% (inactive) |
| O=C(NCc1cccnc1)C(=O)Nc1nc(-c2ccccc2)cs1 | 98% (active) |
| COc1ccc(Cl)cc1C(=O)Nc1ccc(N(C)C(C)=O)cc1 | 22.6% (inactive) |
| CS(=O)(=O)c1ccc2nc(NC(=O)c3ccc(Cl)nc3)sc2c1 | 70.7% (active) |
| COc1ccccc1-c1nnc(SCC(=O)N2CC(C)CC(C)C2)o1 (centres undefined) | -7.49% (inactive) |
| Cc1ccc(S(=O)(=O)N2CCN(C)CC2)cc1C(=O)NC1CCCCC1 | -5.78% (inactive) |
| CCc1ccc(N2CC(C(=O)N3CCCCCC3)CC2=O)cc1 (centres undefined) | 16% (inactive) |

| Compound | inhibition |
| --- | --- |
| COC(=O)c1ccc(COc2ccc(/C=C/C(=O)c3ccc(OC)c(CSCC(=O)O)c3)cc2OC)cc1 | 10.1% (inactive) |
| CN(C(=O)c1ccccc1)c1nccnc1C#N | -2.8% (inactive) |
| N#Cc1ccc(S(=O)(=O)NCC(=O)OCC(=O)NCCc2ccccc2)cc1 | -5.8% (inactive) |
| CCn1c(/C=N/NC(=O)c2ccc(OC)cc2)nc2ccccc21 | 15% (inactive) |
| CS(=O)(=O)N(CC(=O)Nc1ccc(F)cc1)C1CCCCC1 | 18.9% (inactive) |
| CN(Cc1cc2cc(F)ccc2[nH]1)Cc1nc(-c2cnccn2)no1 | -4.61% (inactive) |
| CCOC(=O)CSc1nnc(-c2ccco2)n1C | -1.54% (inactive) |
| CN(C)S(=O)(=O)c1ccc(N/C=C(\[N+](=O)[O-])S(=O)(=O)c2ccccc2)cc1 | -2.26% (inactive) |
| CCOC(=O)C(C)n1cnc2scc(-c3ccc(C)c(C)c3)c2c1=O (centres undefined) | 2.19% (inactive) |
| Cc1cccc(-c2c(NC(=O)c3ccco3)oc3ccc(Cl)cc3c2=O)c1 | 20.5% (inactive) |
| Cc1nc2ccc(C(=O)N/N=C/c3ccc(O)cc3)cc2[nH]1 | 22.1% (inactive) |
| Cc1ccccc1-c1nc(CS(=O)(=O)CC(=O)NC(C)c2ccccc2)c(C)o1 (centres undefined) | -2.18% (inactive) |
| Cc1cc(NC(=O)c2cnn3cccnc23)n(-c2ccccc2)n1 | -5.01% (inactive) |
| COc1ccc(N2CCN(C(=O)Cn3cnc4sc(C)c(S(=O)(=O)N5CCOCC5)c4c3=O)CC2)cc1 | -21.2% (inactive) |
| CSCc1cc(N2CCOCC2)nc(SCc2ccc(Cl)cc2Cl)n1 | 30.9% (active) |
| CC(C)C[C@H](NC(=O)N1CCn2c1nc1ccccc12)C(=O)NC1CC1 | 23.3% (inactive) |
| CN(C)/C=C/C(=O)c1ccccc1F | 30.4% (inactive) |
| CC1(C(=O)NNC(=S)NCC2CCCO2)CC1(Cl)Cl (centres undefined) | -2.83% (inactive) |
| COc1ccc(-c2cc(C(=O)NC(Cc3c[nH]c4ccccc34)C(=O)O)c(C)o2)cc1OC (centres undefined) | 29.3% (active) |
| CC(C)(C)NCc1cc(Br)ccc1OC1CCCC1 | -3.59% (inactive) |
| COCC1CCN(C(=O)C2CCC(=O)N(CC3CCCCC3)C2)CC1 (centres undefined) | 19.8% (inactive) |
| COc1ccc(CCNC(=O)C(=O)NCC2OCCN2S(=O)(=O)c2ccc(OC)c(C)c2)cc1 (centres undefined) | 2.43% (inactive) |
| Cc1ccc(C(CNC(=O)Nc2cccc(C)c2)N2CCN(C)CC2)cc1 (centres undefined) | 1.35% (inactive) |
| COc1cccc(OC)c1OCCN1CCN(C(=O)c2ccco2)CC1 | -15.7% (inactive) |

| Compound | inhibition |
| --- | --- |
| CN(CC(=O)Nc1ccccc1C(F)(F)F)C(=O)Cc1ccccc1F | 16.3% (inactive) |
| COC(=O)C1CCN(C(=O)c2ccc3oc(Cc4ccc(Cl)cc4)nc3c2)CC1 | -23.6% (inactive) |
| Cc1ccc(-c2nnc(-c3ccc(NC(=O)c4cccs4)cc3)o2)cc1 | -3.6% (inactive) |
| COc1ccc(S(=O)(=O)n2nc(C)c(S(=O)(=O)N3CCOCC3)c2C)cc1 | 13.2% (inactive) |
| CCOc1ccc(S(=O)(=O)NCCCn2ccnc2)cc1NC(C)=O | -15.3% (inactive) |
| Cc1ccccc1NC(=O)C1CCN(C(=O)NC2CCCCC2)CC1 | -5.42% (inactive) |
| COc1cccc(NC(=O)N2CCCC2C(=O)NC2CCCCC2)c1 (centres undefined) | -3.54% (inactive) |
| COc1ccc(C2C3=C(CCCC3=O)N(CC(=O)O)C3=C2C(=O)CCC3)cc1 | 14.1% (inactive) |
| CC(=O)Nc1ccc(/C=C/C(=O)c2ccccc2)cc1 | 58.1% (active) |
| CCc1nn(CCCC(=O)Nc2ccc(C)cc2C)c(=O)c2cc3occc3n12 | -5.79% (inactive) |
| Cc1ccc(Cn2c(=N)c(S(=O)(=O)c3ccc(C)cc3)cc3c(=O)n4ccccc4nc32)cc1 | -2.01% (inactive) |
| COc1ccc(CNC(=O)C(=O)NCC2OCCN2C(=O)c2ccc(OC)cc2)cc1 (centres undefined) | -30.4% (inactive) |
| C=CCOc1ccc(/C=C2/C(=O)ON=C2C)cc1OCC | 17.5% (inactive) |
| Cn1c(SCC(=O)C(C)(C)C)nnc1-c1ccccn1 | 51.8% (inactive) |
| COc1ccc(OCCCCN2CCC(C)CC2)cc1 | -6% (inactive) |
| COc1ccc(CCNC(=O)c2cc(-c3ccc4c(c3)OCO4)on2)cc1OC | -10.3% (inactive) |
| COc1ccc(/C=C/C(=O)c2cc(Br)ccc(=O)c2O)cc1 | 7.73% (inactive) |
| O=C(CSc1nc(O)c(Cc2ccccc2)c(=O)[nH]1)Nc1nc2c(s1)CCCC2 | 40.8% (active) |
| Cc1ccc2ccc3c(c2n1)NS(=O)(=O)c1ccccc1-3 | -4.77% (inactive) |
| CCc1ccc2c(c1)C1(NN=C(c3ccccc3)S1)C(=O)N2 (centres undefined) | 105% (active) |
| CC(C)(C)NC(=O)C(c1ccc(Cl)cc1)N(CCO)C(=O)c1snc(C(N)=O)c1N (centres undefined) | -5.05% (inactive) |
| O=C(N/N=C/c1ccc(O)c2ccccc12)c1cccnc1 | 24.3% (inactive) |
| CC1=NOC(=O)/C1=C\c1ccccc1 | -4.49% (inactive) |
| CC(C)c1cc(C(=O)N/N=C/c2ccoc2)c(O)c(C(C)C)c1 | 4.23% (inactive) |

| Compound | inhibition |
| --- | --- |
| Fc1ccc(COc2cccc(-c3n[nH]c(=S)o3)c2)cc1 | 2.21% (inactive) |
| O=S(=O)(Cc1cc(Cl)nc(-c2cccnc2)n1)c1ccccc1 | 40.3% (inactive) |
| COc1ccc(/C(N)=N/OC(=O)CCCc2ccccc2)cc1 | 89.8% (active) |
| COc1ccc2c(c1)CCc1c(C(=O)N3CCCC3)noc1-2 | 55.2% (active) |
| CC(=O)Nc1ccc(NC(=O)COc2ccc(-c3ccccc3)cc2)cc1 | 10.7% (inactive) |
| CC(C)C(=O)Nc1c(C(=O)c2ccc(F)cc2)oc2ccccc12 | -3.91% (inactive) |
| O=C(Nc1cccc(NC(=O)c2ccco2)c1)c1cnccn1 | 7.98% (inactive) |
| O=S(=O)(Nc1cccc(Oc2ccc(Cl)cc2)n1)c1ccc(F)cc1 | 1.95% (inactive) |
| O=CN1CCN(C(=O)c2ccc(Br)o2)CC1 | 17.4% (inactive) |
| COc1cccc2[nH]c(C(=O)NCCc3ccccc3)cc12 | 67.7% (active) |
| Cc1cc(C)nc(NS(=O)(=O)c2ccc(N/C=C\C(=O)c3cccs3)cc2)n1 | 97.2% (active) |
| CCc1ccc(NC(=O)Cn2ncn3c(cc4ccccc43)c2=O)cc1 | 5.27% (inactive) |
| COc1cc(/C=C/C(=O)O)cc(S(=O)(=O)Nc2ccccc2C(=O)NCCc2ccccc2)c1OC | 55.3% (inactive) |
| Nc1ncc(-c2cc3ccccc3oc2=O)s1 | 85% (active) |
| CN1C(=O)C(CC(=O)Nc2ccccc2)S/C1=N/c1nccs1 (centres undefined) | -5.12% (inactive) |
| CCCCOC(=O)Nc1nccs1 | 7.37% (active) |
| Brc1ccc(CSc2ccc(-c3ccco3)nn2)cc1 | 99.8% (active) |
| O=S(=O)(NCC1CN(S(=O)(=O)c2ccc3c(c2)OCCO3)C1)c1c(F)cccc1F | -12.4% (inactive) |
| Cc1ccc(NC(=O)CSCC(=O)NC2CCCCC2)cc1 | 5.95% (inactive) |
| COc1ccc(N2CCN(C(=O)[C@@H](NC(=O)c3cc(OC)cc(OC)c3)C(C)C)CC2)cc1 | 2.67% (inactive) |
| CCOC(=O)N1CCN(C(=O)c2ccc3c(c2)N(Cc2ccc(C)cc2)CCS3)CC1 | -7.18% (inactive) |
| COc1ccc(S(=O)(=O)Nc2ccccc2C(=O)N2CCCC2)cc1C | 5.33% (inactive) |
